Compounds with a hit are over-represented: about 2.8% of the library has one in this group of screens.
zVAD death inh: L929 zVAD cell death inhibition. L929 zVAD necroptosis rescue, ATP luminescence, 24 h; with zVAD 60 µM. viability rescue, % at 10 µM. 220,000 compounds, 0.38% hits;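 active = activation, scaled between plate controls, above about 75%, limit read from the data; inactive = activation under that limit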;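 note: 0% = zVAD with DMSO and 100% = DMSO alone without zVAD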
Mcl1-Noxa inh: Mcl-1/Noxa interaction inhibition; AID 1022; Q07820; TR-FRET Mcl-1/Noxa peptide binding, 2 h; inhibition, % at 21.7 µM; 220,000 compounds, 1.5% hits;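 active = compounds that cut the protein-peptide binding signal by more than 50% relative to plate controls in a single-dose test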;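 note: His-tagged Mcl-1 with rhodamine Noxa BH3 peptide and terbium anti-His antibody; 0% = Mcl-1 plus Noxa peptide wells and 100% = peptide-only wells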
Target sequence (Q07820 whole entry, looked up): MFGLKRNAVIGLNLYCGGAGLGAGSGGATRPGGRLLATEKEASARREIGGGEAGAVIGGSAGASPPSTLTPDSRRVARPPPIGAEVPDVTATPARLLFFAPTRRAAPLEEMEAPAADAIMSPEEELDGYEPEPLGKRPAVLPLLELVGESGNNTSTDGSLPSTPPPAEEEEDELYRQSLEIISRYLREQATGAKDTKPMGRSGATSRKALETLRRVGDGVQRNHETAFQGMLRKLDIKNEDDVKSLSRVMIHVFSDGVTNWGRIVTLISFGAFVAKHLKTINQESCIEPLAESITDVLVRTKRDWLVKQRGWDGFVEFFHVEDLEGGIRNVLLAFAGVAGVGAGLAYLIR
m-calpain inh: calpain II (pig) inhibition; purified calpain II, fluorogenic peptide substrate, 30 min; 220,000 compounds, 0.37% hits; inhibition, % at 16 µM;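 active = inhibition above about 50%, limit read from the data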
Mcl1 Bid PPI: Mcl-1/Bid interaction inhibition | inhibition, % at 21.7 µM | Q07820 | 220,000 compounds, 0.97% hits | TR-FRET Mcl-1/Bid-Dy647 peptide binding, 1536-well;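 active = compounds that cut the binding signal by more than half at the single screening dose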;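 note: His-tagged Mcl-1 with europium anti-His antibody binding Bid BH3 peptide; 0% = Mcl-1 plus peptide wells and 100% = peptide-only wells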
Bim-Mcl-1: human Bim-Mcl-1 interaction inhibition | Q07820 | Bead-based flow cytometry, Bim peptide-Mcl-1 binding | inhibition, % at 10 µM | 190,000 compounds, 0.1% hits | AID 1009; in the data active = inhibition above about 40%;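 note: 0% = no compound tracer wells and 100% = peptide blocker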
TNF necrop inh: inhibitors of TNF-alpha induced necroptosis in Jurkat FADD-/- cells; Jurkat FADD-/- TNF necroptosis rescue, ATP luminescence, 24 h; 0 = TNF only, 100 = no-TNF cells; activation (protection from cell death), % at 10 µM; 220,000 compounds, 0.068% hits; AID 463075;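 active = activation, meaning protection from cell death, of at least 50% relative to plate controls; inactive = activation below 50%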;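 note: necroptosis triggered by 40 ng/mL TNF-alpha added together with compound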
The depositor's hits bear a star; . = no result shown.

SMILES	zVAD death inh	Mcl1-Noxa inh	m-calpain inh	Mcl1 Bid PPI	Bim-Mcl-1	TNF necrop inh
c1ccc(Cc2nnc(-c3ccccc3)o2)cc1	3	-18	24	-23	0	-3
CCCS(=O)(=O)N1CCC(C(=O)NCCC(C)C)CC1	5	-6	-33	-32	2	1
COc1ccc2nc(C)c3cc(C)oc3c2c1	0	.	0	-5	-4	-1
COc1ccc(N=C(N)SCc2ccccn2)cc1	5	42	-8	67*	-2	-2
c1cc(Nc2cccc3nccnc23)c2nccnc2c1	6	21	7	-16	2	-10
O=C1c2ccccc2C(=O)N1/N=C/c1ccc(O)c(O)c1	1	72*	3	-66	-2	-2
COc1ccc(C(=O)c2ccc(N3CCOCC3)c([N+](=O)[O-])c2)cc1	-1	13	26	6	0	-4
COc1ccc(NC(=S)N2CCN(CCN3C(=O)c4cccc5cccc(c45)C3=O)CC2)cc1	3	15	51*	6	-2	0
CCOC(=O)C1CCN(C(=O)c2cc(C)n(C(C)(C)C)n2)CC1	2	6	16	-12	.	2
CSc1ccccc1C(=O)OCC(=O)NC1CCS(=O)(=O)C1 (centres undefined)	3	-13	31	-9	0	0
CC(C)=NNc1cc([N+](=O)[O-])cc2c1C(=O)N(C)S2=O (centres undefined)	0	8	29	-34	-2	-1
COc1ccc(CNC(=O)CCS(=O)(=O)c2cccc3nonc23)cc1	2	11	5	-13	-1	1
CSc1nc(Cl)cc(N(CCO)CCO)n1	0	5	20	2	0	-3
O=C(C1CCCN(Cc2cccnc2)C1)N1CCCCC1 (centres undefined)	-1	1	-17	52*	-5	0
COc1ccccc1NC(=O)/C=C\C(=O)O	0	8	77*	-19	-2	1
Cc1ccc2oc(C(F)(F)C(F)F)cc(=O)c2c1	1	-13	-25	88*	.	-2
FC(F)(F)c1ccc(C2Nc3cccc4cccc(c34)N2)cc1	-1	27	1	-53	-2	-1
O=C(NC(=S)Nc1nc2c(s1)CSc1ccccc1-2)c1ccccc1	0	73*	-220	-18	-1	-6
C=C(C)C(=O)Nc1cccc(C2=NOC3(C2)C[C@@H](C(N)=O)N(C(=O)CC(c2ccccc2)c2ccccc2)C3)c1 (some centres undefined)	1	56*	-46	-56	.	5
COc1cccc(/C=C/C(=O)Nc2ccc3nc4n(c(=O)c3c2)CCCC4)c1OC	10	21	-7	-6	6	0
CCN1C(=O)/C(=C2/Sc3ccc(OC)cc3N2C)SC1=Nc1cccc(O)c1	0	70*	-189	65*	1	-9
O=C(CCCN1C(=O)c2cccnc2C1=O)Nc1ccc(Br)cc1	1	2	-15	-20	-3	1
O=C(Nc1ccccc1SCC1CSc2nc3ccccc3c(=O)n21)c1ccccc1 (centres undefined)	0	-10	-45	-10	0	-1
CCOC(=O)c1c(-c2ccc(-c3ccccc3)cc2)csc1NC(=O)C1C2CCC(O2)C1C(=O)O (centres undefined)	0	56*	-43	25	-6	-4
COc1ccc2nc(/C(C#N)=C\c3ccc(Oc4ccc([N+](=O)[O-])cn4)cc3)[nH]c2c1	4	72*	-65	58*	2	5
COc1ccccc1/C=C(/C(=O)OCC(=O)Nc1ccc(N(C)C)cc1)c1ccccc1	1	69*	-20	-53	-3	-1
O=C(Nc1ccc(F)cc1)c1ccc(-n2cncn2)c([N+](=O)[O-])c1	0	5	34	-10	-2	-1
CCOC(=O)c1c(NC(=O)CSc2ccccc2C(=O)O)sc(C)c1C	6	8	-54	-49	0	0
O=C(Nc1cccc(S(=O)(=O)NC2=NCCCCC2)c1)c1cc(-c2ccncc2)nc2ccccc12	12	54*	-72	-7	0	-7
COc1ccc2oc(=O)c(-c3csc(Nc4ccc(O)cc4)n3)cc2c1	7	73*	-9	40	0	-15

Screens from PubChem.
